Consider 27 compounds from PubChem BioAssay (NCATS).

Values joined by “and” are separate entries in the source; they are usually repeats but may differ in a detail not shown here. Equal entries are not always repeated. Records with an inconclusive call do not appear. Active and inactive are the calls of the source. Calls follow the shape of the dose curve; as a rule, active = well fitted curve in the direction sought with a large enough effect; inconclusive = small, poorly fitted or top-dose-only effect, or another doubt; inactive = no such curve, though single readings can be large; an effect the other way counts as inactive or inconclusive.
Also: nearly all actives have a fitted effect of over 70% in size.
Potency is read from the fitted curve at half-maximal effect.

The first assay is described as follows: Primary qHTS for inhibitors of nuclear receptor binding SET domain protein 2 (NSD2) in an isogenic RCH-ACV NSD2 p.E1099K mutant (9B) (AID 1645876). Particulars: RCH-ACV NSD2 E1099K (9B) viability, CellTiter-Glo, 72 h; series mostly up to 44.9 µM.
As for `Cc1cc(Nc2nc(N[C@@H](C)c3ccc(F)cc3)c(C#N)cc2F)n[nH]1`, the Potency is 578 nM (active) and 934 nM (active).

As for `O=C(O)Cn1nnc(-c2cc(N3CCC(Oc4cc(F)ccc4Br)CC3)no2)n1`, the Potency result is “inactive”.

In the case of `COc1ccc2c(OCc3nnc4ccc(-c5ccccc5)nn34)ccnc2c1`, the Potency result was “inactive”.

As to `COc1c(N2C[C@@H]3CCCN[C@H]3C2)c(F)cc2c(=O)c(C(=O)O)cn(C3CC3)c12`, the Potency result was “inactive”.

For the compound `CN1CCN(Cc2ccc(NC(=O)Nc3ccc(Oc4cc(NC(=O)C5CC5)ncn4)cc3)cc2C(F)(F)F)CC1`, the Potency was 91.6 nM (active) and 166 nM (active).

With `CNC(=O)c1nn(C)c2c1C(C)(C)Cc1cnc(Nc3ccc(N4CCN(C)CC4)cc3)nc1-2`, the Potency was 515 nM (active) and 662 nM (active).

`COc1cc(Nc2ncc(F)c(Nc3ccc4c(n3)N(COP(=O)(O)O)C(=O)C(C)(C)O4)n2)cc(OC)c1OC`: the Potency is 1.29 µM (active) and 5.17 µM (active) and 1.48 µM (active).

`COc1ccc(C(=O)CC2(O)C(=O)Nc3c(Cl)ccc(Cl)c32)cc1` (stereo not given): the Potency is 2.58 µM (active).

With `CC(C)c1nn(-c2c(Cl)cccc2Cl)c2nc(Cc3ccc(OCCO)cc3)[nH]c(=O)c12`, the Potency was 45.9 nM (active) and 46.8 nM (active).

The nature of another assay: Primary qHTS for inhibitors of nuclear receptor binding SET domain protein 2 (NSD2) in an RCH-ACV wild type WT cells (2C) (AID 1645877). Particulars: RCH-ACV (leukaemia line) NSD2 WT (2C) viability, CellTiter-Glo, 72 h; series mostly up to 44.9 µM.
For `OCCCNc1cc(-c2ccnc(Nc3cccc(Cl)c3)n2)ccn1`, the Potency is 51.7 nM (active) and 33.2 nM (active).

As to `COc1cc2c(Oc3ccc(-c4cnc(Nc5ccc(F)cc5)n(C)c4=O)cc3F)ccnc2cc1OCCCN1CCOCC1`, the Potency was 4.59 µM (active) and 2.09 µM (active).

Regarding `C#Cc1cccc(Nc2ncnc3cc(OC)c(OCCCCCCC(=O)NO)cc23)c1`, the Potency is 230 nM (active) and 296 nM (active).

Turning to `Nc1nccc(Oc2ccc(NC(=O)c3c[nH]cc(-c4ccc(F)cc4)c3=O)cc2F)c1Cl`, the Potency is 10.5 µM (active).

Consider `CCS(=O)(=O)c1cccc(-c2cc(C(=O)NC3CCN(C)CC3)c(C)c3[nH]c4ncc(C)cc4c23)c1`, for which the Potency is 35.8 nM (active) and 41.7 nM (active).

`Nc1ccccc1NC(=O)c1ccc(CNc2nccc(-c3cccnc3)n2)cc1`: the Potency was 205 nM (active) and 590 nM (active).

With `CC(C)(C)c1cnc(CSc2cnc(NC(=O)C3CCNCC3)s2)o1`, the Potency is 0.148 µM (active).

Regarding `Nc1ncnc2c1c(-c1cccc(OCc3ccccc3)c1)cn2C1CC(CN2CCCC2)C1` (stereo not given), the Potency is 10.5 µM (active).

Consider `C[C@@H](Oc1cc(-c2cnn(C3CCNCC3)c2)cnc1N)c1c(Cl)ccc(F)c1Cl`, for which the Potency is 1.15 µM (active) and 1.29 µM (active) and 1.05 µM (active).

As for `CC(C)c1cnn2c(NCc3ccccc3)cc(N[C@@H](CO)[C@H](O)CO)nc12`, the Potency was 515 nM (active) and 166 nM (active).

For the compound `Cc1ccc(C(=O)Nc2cccc(C(F)(F)F)c2)cc1-c1ccc2nc(NCCN3CCOCC3)ncc2c1`, the Potency is 1.83 µM (active) and 4.17 µM (active).

Take `CC1(C)CC(=O)c2c(C(F)(F)F)nn(-c3ccc(C(N)=O)c(NC4CCC(OC(=O)CN)CC4)c3)c2C1` (stereo not given): the Potency was 81.7 nM (active) and 118 nM (active).

`COc1c(OCCCN2CCOCC2)ccc2c3n(c(=NC(=O)c4cnc(N)nc4)nc12)CCN3`: the Potency is 8.4 nM (active) and 60.5 nM (active).

Regarding `Cc1cc(Nc2cc(CN3CCOCC3)c3nc(C)c(Cc4ccc(Cl)cc4F)n3n2)n[nH]1`, the Potency was 2.59 µM (active) and 1.18 µM (active).

With `CN(C)Cc1c(C(=O)NCCOc2ccc(C(=O)NO)cc2)oc2ccccc12`, the Potency is 515 nM (active) and 296 nM (active).

As to `Cn1cncc1[C@@](N)(c1ccc(Cl)cc1)c1ccc2c(c1)c(-c1cccc(Cl)c1)cc(=O)n2C`, the Potency entry was “inactive”.

In the case of `c1ccc2c(CCNc3ccc(Nc4ccncc4)cc3)c[nH]c2c1`, the Potency is 578 nM (active) and 296 nM (active).

As for `O=C(Nc1nc2cccc(-c3ccc(CN4CCS(=O)(=O)CC4)cc3)n2n1)C1CC1`, the Potency was 18.3 µM (active) and 9.34 µM (active).

With `Cc1cc(Nc2nc(N[C@@H](C)c3ccc(F)cc3)c(C#N)cc2F)n[nH]1`, the Potency is 578 nM (active) and 742 nM (active).

Take `COc1ccc2c(OCc3nnc4ccc(-c5ccccc5)nn34)ccnc2c1`: the Potency entry is “inactive”.

As to `COc1c(N2C[C@@H]3CCCN[C@H]3C2)c(F)cc2c(=O)c(C(=O)O)cn(C3CC3)c12`, the Potency result is “inactive”.
